Experimental data as given in the supplement of paper PMC3545927.
The other results are listed elsewhere or left out. How many sequences the whole screen found active is unknown.

Target: furin, P09958
Assay: furin cleavage Z-score vs untreated control; higher = more cleavage, active = 3.5 or more, inactive = 1 or less, 8 variable residues between constant flanks
In short: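 Purified furin digested bead-held 8-mer peptide–cDNA fusions at 1:10 enzyme:substrate in 0.01 ml of 50 mM HEPES pH 7.5 with CaCl2 and NaCl for 7.5, 15 or 30 min. The cleavage Z-score compares sequencing counts of released DNA with furin-free reactions on a log scale, with lowess adjustment and median absolute deviation scaling.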

furin, P09958, sequence (P09958 whole entry): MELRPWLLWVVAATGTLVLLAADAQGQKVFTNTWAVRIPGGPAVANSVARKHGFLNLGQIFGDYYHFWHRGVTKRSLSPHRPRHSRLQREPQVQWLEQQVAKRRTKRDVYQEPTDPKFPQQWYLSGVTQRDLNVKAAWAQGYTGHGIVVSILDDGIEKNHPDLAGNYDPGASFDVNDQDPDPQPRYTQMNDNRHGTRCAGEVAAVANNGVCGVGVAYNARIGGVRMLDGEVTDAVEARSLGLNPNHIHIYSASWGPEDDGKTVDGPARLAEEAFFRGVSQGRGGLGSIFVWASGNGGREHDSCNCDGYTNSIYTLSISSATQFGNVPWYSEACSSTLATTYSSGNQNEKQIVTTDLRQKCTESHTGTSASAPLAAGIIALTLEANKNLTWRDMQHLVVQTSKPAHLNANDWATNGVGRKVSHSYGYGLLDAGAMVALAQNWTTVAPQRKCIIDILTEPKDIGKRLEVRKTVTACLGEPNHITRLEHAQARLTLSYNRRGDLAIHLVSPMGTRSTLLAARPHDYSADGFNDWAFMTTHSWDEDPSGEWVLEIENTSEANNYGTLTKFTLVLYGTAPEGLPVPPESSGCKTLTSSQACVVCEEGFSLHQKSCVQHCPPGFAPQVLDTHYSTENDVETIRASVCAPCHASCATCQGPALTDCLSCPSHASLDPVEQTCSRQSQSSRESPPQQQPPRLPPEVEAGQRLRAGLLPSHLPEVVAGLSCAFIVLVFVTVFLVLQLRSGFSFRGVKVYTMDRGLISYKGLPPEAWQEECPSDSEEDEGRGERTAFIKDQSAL

| Sequence | furin cleavage Z-score (7.5 min) | furin cleavage Z-score (15 min) | furin cleavage Z-score (30 min) |
| --- | --- | --- | --- |
| CADLARHYKSAGNASASA [FS-982] | 1.07 | -0.538 (inactive) | -1.88 (inactive) |
| CAYKGVWRVDAGNASASA [HC1168] | -0.715 (inactive) | -0.703 (inactive) | 0.326 (inactive) |
| CAHFLSQTKQAGNASASA [HC946] | -1.62 (inactive) | -0.0771 (inactive) | 0.398 (inactive) |
| CASTPCSAHYAGNASASA [HC2569] | -0.833 (inactive) | 0.198 (inactive) | 0.946 (inactive) |
| CATTRVRRRSAGNASASA [FS-1100] | 8.61 (active) | 10.7 (active) | 6.67 (active) |
| CAVFGPLWILAGNASASA [HC608] | -0.487 (inactive) | -1.14 (inactive) | -0.989 (inactive) |
| CARRLRDQEAAGNASASA [FS-1781] | 0.143 (inactive) | -1.21 (inactive) | -0.196 (inactive) |
| CARRPRRVEAAGNASASA [FS-1921] | 1.67 | 1.82 | 3.69 (active) |
| CARTPRSSSAAGNASASA [FS-2833] | 0.99 (inactive) | -0.243 (inactive) | 2.32 |
| CARRPRRVIAAGNASASA [FS-2179] | -0.112 (inactive) | 2.08 | 3.81 (active) |
| CARRPQDVKFAGNASASA [HC169] | -0.409 (inactive) | -1.01 (inactive) | -0.285 (inactive) |
| CARRPRQKEAAGNASASA [FS-2782] | 0.0199 (inactive) | -1.9 (inactive) | -0.838 (inactive) |
| CARRPRHLSAAGNASASA [FS-1837] | 5.27 (active) | 4.94 (active) | 5.51 (active) |
| CARTPREVEAAGNASASA [FS-2467] | 1.78 | 1.61 | 4.16 (active) |
| CAALMTGYTGAGNASASA [HC880] | -1.03 (inactive) | -2.97 (inactive) | -0.313 (inactive) |
| CAEFVVCCSMAGNASASA [HC2127] | -1.01 (inactive) | 0.711 (inactive) | -0.748 (inactive) |
| CASTNCSAHLAGNASASA [HC2521] | 1.3 | -0.319 (inactive) | 0.484 (inactive) |
| CAESYSSMPPAGNASASA [HC1352] | 0.813 (inactive) | -0.573 (inactive) | -0.906 (inactive) |
| CAMDVVCCSMAGNASASA [HC2106] | -0.103 (inactive) | -0.752 (inactive) | -0.482 (inactive) |
| CARDWAHNGLAGNASASA [HC639] | 0.358 (inactive) | -0.707 (inactive) | 0.626 (inactive) |
| CARGKRRREKAGNASASA [FS-2017] | -0.00549 (inactive) | -0.584 (inactive) | -1.52 (inactive) |

| Sequence | furin cleavage Z-score (7.5 min) | furin cleavage Z-score (15 min) | furin cleavage Z-score (30 min) |
| --- | --- | --- | --- |
| CARGKRYSYKAGNASASA [FS-2019] | 0.222 (inactive) | 0.712 (inactive) | 1.19 |
| CARGKRHATKAGNASASA [FS-2015] | 7.59 (active) | 7.53 (active) | 7.79 (active) |
| CAQRKRGGTAAGNASASA [WN1] | -1.04 (inactive) | 0.079 (inactive) | -0.249 (inactive) |
| CARGKRQATAAGNASASA [FS-2016] | 7.14 (active) | 9.61 (active) | 6.1 (active) |
| CAGERCDLEDAGNASASA [HC485] | 0.0125 (inactive) | -0.597 (inactive) | 0.387 (inactive) |
| CASSYGFQYSAGNASASA [HC1465] | 1.75 | 0.0331 (inactive) | -0.209 (inactive) |
| CATTPCSGSMAGNASASA [HC1926] | -0.191 (inactive) | 0.357 (inactive) | -1.65 (inactive) |
| CAARDQLEQAAGNASASA [HC1588] | 1.26 | 0.408 (inactive) | -0.23 (inactive) |
| CATGSPITYSAGNASASA [HC804] | -0.202 (inactive) | -0.337 (inactive) | -0.568 (inactive) |
| CAIFSRCARSAGNASASA [FS-1343] | 0.568 (inactive) | 0.619 (inactive) | 1.19 |
| CANAHRDKKSAGNASASA [FS-831] | -0.25 (inactive) | -0.94 (inactive) | -2.16 (inactive) |
| CAKGSRRKKSAGNASASA [FS-39] | 5.36 (active) | 4.72 (active) | 4.1 (active) |
| CASFDRKKKSAGNASASA [FS-1485] | -0.34 (inactive) | -0.366 (inactive) | -0.05 (inactive) |
| CAMIHRFWKSAGNASASA [FS-1376] | 0.282 (inactive) | -1.21 (inactive) | -1.26 (inactive) |
| CALKHRVKKSAGNASASA [FS-1358] | 8.56 (active) | 10.2 (active) | 8.6 (active) |
| CAVPPRRKKSAGNASASA [FS-736] | 3.36 | 2.71 | 4.45 (active) |
| CAIFSRVKKSAGNASASA [FS-802] | 3.99 (active) | 2.87 | 3.95 (active) |
| CAEIEVPCHRAGNASASA [HC2444] | 1.1 | 1.09 | 0.798 (inactive) |
| CAVFDITKLLAGNASASA [HC603] | 0.928 (inactive) | -0.333 (inactive) | 0.0832 (inactive) |
| CAKAARAKKIAGNASASA [FS-600] | -0.438 (inactive) | -0.00567 (inactive) | -0.411 (inactive) |
| CAAATAFVGAAGNASASA [HC1073] | -1.28 (inactive) | -0.663 (inactive) | -0.282 (inactive) |
